# Bioassay records as filed in PubChem.
# HEK cytotox: HEK 293 cell cytotoxicity | AID 1345083 | HEK 293 viability, ATP luminescence (CellTiter-Glo), 48-72 h | Potency, µM (highest dose often 115 µM), for inactives: at the top dose activity change, negative = cytotoxicity, usual class: inhibitors | 94,000 tested, 6.6% active; further: on the % scale 0 is the no-effect control and ±100 the full control effect; nearly all actives have a fitted effect of over 60% in size
#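 Read-out: CellTiter-Glo ATP luminescence. Cells: HEK 293, 250 cells/well. Exposure: 48 or 72 hr, 37 degree Celsius.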
# FLuc inh-1: inhibitors of firefly (Photinus pyralis) luciferase; P08659; purified P. pyralis luciferase, luminescence, biochemical; Potency, µM (top dose mostly 115 µM), actives largely listed as inhibitors; 76,000 tested, 2.5% active; AID 1347043; further: on the % scale 0 is the no-effect control and ±100 the full control effect; nearly all actives have a fitted effect of over 65% in size
# Target sequence (P08659 whole entry, looked up): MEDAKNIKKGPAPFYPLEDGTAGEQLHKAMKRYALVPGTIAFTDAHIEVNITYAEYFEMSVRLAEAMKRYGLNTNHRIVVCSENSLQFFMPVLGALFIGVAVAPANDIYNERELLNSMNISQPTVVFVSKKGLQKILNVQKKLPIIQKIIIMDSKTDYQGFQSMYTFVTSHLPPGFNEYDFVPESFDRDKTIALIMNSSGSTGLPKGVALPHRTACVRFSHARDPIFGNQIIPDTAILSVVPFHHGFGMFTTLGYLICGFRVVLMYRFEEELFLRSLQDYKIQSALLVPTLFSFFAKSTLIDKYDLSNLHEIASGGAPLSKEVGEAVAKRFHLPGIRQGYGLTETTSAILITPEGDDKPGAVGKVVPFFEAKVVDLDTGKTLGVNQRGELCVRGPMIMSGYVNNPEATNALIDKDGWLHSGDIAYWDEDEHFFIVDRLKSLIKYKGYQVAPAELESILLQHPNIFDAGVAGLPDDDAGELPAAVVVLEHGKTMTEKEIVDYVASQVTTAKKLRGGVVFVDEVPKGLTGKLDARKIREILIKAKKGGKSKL
#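 Luminescence read by CCD imager after adding enzyme (10nM final) to wells holding compound, titrated in qHTS. Substrates 10uM each D-luciferin and ATP; buffer 50mM Tris acetate pH 7.5, 10mM Mg acetate, Tween-20, BSA.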
# NIH3T3 tox: cytotoxic compounds in NIH 3T3 cells. Potency, µM (top dose mostly 96.7 µM), for inactives: at the top dose activity change, negative = cytotoxicity, most hits filed as inhibitors. 94,000 tested, 4.3% active. NIH 3T3 viability, CellTiter-Glo ATP luminescence, 48-72 h; further: on the % scale 0 is the no-effect control and ±100 the full control effect; nearly all actives have a fitted effect of over 55% in size
#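 Viability of NIH 3T3 cells after 48 or 72 hr compound treatment at 37 °C was assessed by CellTiter-Glo, with luminescence imaged following a 10 min room-temperature step.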
# hNpr1 antagonist: human Npr1 receptor antagonism. 76,000 tested, 1.6% active. AID 1347048. HEK293 hNpr1 GloSensor cGMP, ANP-stimulated luminescence. Potency, µM (top dose mostly 46.3 µM), without a hit: at the top dose activity change, negative = inhibition, actives largely listed as inhibitors; calls by dose curve; further: on the % scale 0 is the no-effect control and ±100 the full control effect; nearly all actives have a fitted effect of over 60% in size
#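 Compound pre-incubated 30 min at room temperature on GloSensor-loaded HEK293 cells stably carrying hNpr1 and the pGS-40F cGMP biosensor. Stimulation uses hNppA at 0.1 nM final; luminescence is taken at baseline and 20 min post-agonist.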
# FLuc SDR no ATP: firefly luciferase binding stabilization, ATP absent; Potency, µM (series often up to 32.7 µM), for the others: at the highest dose activation (signal gain), actives largely listed as activators; Purified FLuc-C-HiBiT, Nano-Glo HiBiT luminescence, no ATP; 1,300 tested, 7.8% active; shares compounds with FLuc inh-1; further: nearly all actives have a fitted effect of over 55% in size
# FLuc SDR ATP: firefly luciferase binding stabilization, ATP added; shares compounds with FLuc inh-1; purified FLuc-C-HiBiT + ATP, HiBiT complementation luminescence; Potency, µM (titrated, usually from 32.7 µM), inactives show at the top dose activation (gain of signal), actives largely listed as activators; 1,300 tested, 8.7% active;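 further: signal reports ligand binding via conformational change of the enzyme rather than luciferase catalysis; % of control where 0% means no effect; nearly all actives have a fitted effect of over 55% in size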
# FLuc inh-2: blocks firefly luciferase enzymatic activity; purified FLuc-C-HiBiT enzyme, luciferin luminescence; 1,300 tested, 42% active; shares compounds with FLuc inh-1; Potency, µM (doses to about 32.7 µM), for the others: at the highest dose activity change, negative = inhibition, usual class: inhibitors; AID 1963320; further: on the % scale 0 is the no-effect control and ±100 the full control effect; nearly all actives have a fitted effect of over 70% in size
# Starred values were filed as active, the others as inactive; i = inactive; u = inconclusive; x = not tested or not shown; [ ] = dose if it differs, or a comment. Shown are actives, neighbours in structure and some others; about 11% of the full set was active somewhere. Unless noted, the call rests on the fitted dose curve; in most records, active means well fitted curve in the direction sought with a large enough effect; inconclusive means small, poorly fitted or top-dose-only effect, or another doubt; inactive means no such curve, though single readings can be large; an effect the other way counts as inactive or inconclusive. Potency means the concentration at half of the fitted maximal effect.
SMILES,HEK cytotox,FLuc inh-1,NIH3T3 tox,hNpr1 antagonist,FLuc SDR no ATP,FLuc SDR ATP,FLuc inh-2
Cc1nc(C)c(C(=O)N2CCC(Oc3ccc(-c4noc(-c5ccccc5)n4)cc3)C2)s1 (stereo not drawn),u,5.6µM*,u,6.3µM*,15%,10%,u
NC(=O)C1CCN(c2ncnc3c2cnn3-c2cccc(Cl)c2)CC1,x,x,x,x,17%,12%,-18%
O=C(NC1CCCN(c2cc(-c3ccccc3)[nH]n2)C1)c1ccc(F)cc1Cl (stereo not drawn),u,u,u,-19%,x,x,x
CC(C)CCNC(=O)c1ccc2c(c1)nc1n2CCCCC1,x,x,x,x,u,u,9.9µM*
Cc1oc2c(c1C(=O)NCc1cccnc1)CN(Cc1ccc(F)cc1)CC2,u,i,-18%,5%,x,x,x
Cn1c([C@H]2CCN(C3CCCCC3)C2)nc2ccccc21,u,7.1µM*,u,-26%[70.6 µM],18%[65.7 µM],12%[65.7 µM],u
CC(=O)NC1(C)CN(Cc2ccc(-c3ccccc3OCc3ccccc3)s2)C1,40µM*,7.1µM*,28µM*,u,13%[49.3 µM],10%[49.3 µM],u
Cc1cnc(CC2CCCN(C(=O)CCc3c[nH]c4ccccc34)C2)n1C(C)C (stereo not drawn),u,14µM*,-25%,-1%,13%,14%,4%
Cc1cccc(C)c1NC(=O)Cn1c(C)cc2nc3n(c(=O)c21)CCCCC3,8%,i,-6%,3%,x,x,x
COc1ccc(NC(=O)Cn2c(SCc3ccc(C)cc3)nc3cccnc32)cc1OC,x,x,x,x,1.4µM*,u,0.7µM*
CCOC(=O)c1ccc(NC2SC(=O)N(Cc3cccc(C(=O)O)c3)C2=O)cc1 (stereo not drawn),x,x,x,x,14%,u,u
CC(=O)c1ccc(NS(=O)(=O)c2cccc(S(=O)(=O)c3ccc(Cl)cc3)c2)cc1,x,x,x,x,14%,9%,-10%
CN1CCN(C(=O)[C@H]2C[C@@](C)(C(=O)O)N(C)[C@H]2c2ccc(Cl)cc2)CC1,-18%,i,-5%,7%,x,x,x
Cc1nc2cc(-c3cccc(F)c3)nn2c(C)c1CCC(=O)NC1CCCCC1,x,x,x,x,12%,u,u
COc1cc(NC(=O)c2ccc(-c3ncn[nH]3)cc2)ccc1NC(=O)C(C)(C)C,25µM*,11µM*,u,-14%,18%,12%,u
Cc1ccc2oc(C(=O)Nc3cccc(-c4nc5ccccc5s4)c3)c(C)c2c1,x,x,x,x,16%,u,u
Cc1ccc(Cn2cc(-c3ccncc3)cc2C(=O)O)cc1,-27%,i,u,1%,14%,11%,-8%
O=C(c1cc(F)ccc1F)N1CCC(Oc2cccnc2)C1 (stereo not drawn),-9%,x,-22%,x,x,x,x
O=C(NCCc1cccnc1)c1cccc2c1CCN2C(=O)Nc1ccc(F)cc1,45µM*,0.4µM*,-28%,11µM*,23%,0.35µM*,0.22µM*
COCCN(CC1CCCN(C2Cc3ccccc3C2)C1)C(=O)c1cc(C)nn1C (stereo not drawn),-3%,i,-1%,0%,x,x,x
CC(C)(C)c1ccc(C(=O)Nc2ccc(C(O)[C@H]3COCC(=O)N3Cc3ccccc3)cc2)cc1 (stereo partly drawn),u,11µM*,22µM*,u,15%,10%,-15%
O=C(Nc1ccccc1)c1nc2c(o1)CCN(Cc1cccnc1)CC2,79µM*,0.35µM*,u,18µM*,u,u,5.7µM*
CCc1ccc(-n2nc(CO)c(C(=O)NC)n2)cc1,x,x,x,x,u,19%,u
COc1ccc(-c2cc3c(cn2)CN(Cc2cccnc2)CCN3)cc1OC,u,5.6µM*,-27%[138 µM],2%[70.6 µM],u,17%[49.3 µM],14µM*
O=C1NC2(CCN(CC3CC3)CC2)COc2ccccc21,u,i,u,5%[70.6 µM],x,x,x
SMILES,HEK cytotox,FLuc inh-1,NIH3T3 tox,hNpr1 antagonist,FLuc SDR no ATP,FLuc SDR ATP,FLuc inh-2
COc1cccc(-c2noc(COc3ccccc3Cl)n2)c1,x,x,x,x,14%,13%,u
c1ccc(-n2ncc3c(N4CCCCC4)ncnc32)cc1,x,x,x,x,3.5µM*,u,0.88µM*
CC(NC(=O)c1cccc2c1CCN2C(=O)Nc1ccccc1)c1cccnc1 (stereo not drawn),u,6.3µM*,-21%,-28%,18%,3.1µM*,1.8µM*
COc1ccccc1CC(=O)N1CCC2(CC1)NC(=O)N(c1cccc(F)c1)N2,u,i,u,0%,x,x,x
O=C(NCCc1ccccc1)c1ccc2c(c1)nc1n2CCOC1,x,x,x,x,u,u,8.8µM*
Cc1noc([C@@H]2CN(C(=O)Cc3c(F)cccc3Cl)C[C@H]2C(N)=O)n1,-6%,i,-18%,8%,x,x,x
CSCC(=O)N[C@H]1CCN2C(=O)c3cc(-c4ccc(SC)cc4)ccc3NC(=O)[C@H]12,-8%,13µM*,-17%,5%,23%,15%,u
O=C(Cn1ccn2nc(-c3ccccc3)c(CO)c2c1=O)Nc1ccccc1C(F)(F)F,u,i,-19%,-13%,x,x,x
COc1ccc(-c2noc([C@@H]3Cc4nc[nH]c4CN3C(=O)Nc3ccc(Cl)cc3)n2)cc1,u,13µM*,u,-25%,13%,8%,-13%
COc1ccc(-c2nc(-c3cccc(C(=O)O)c3)no2)cc1,x,x,x,x,1.1µM*,0.0031µM*,0.0025µM*
O=C(Nc1cccc(-c2nc3ccccc3s2)c1)c1cc2ccccc2oc1=O,x,x,x,x,14%,10%,-9%
COc1cccc(C(=O)Nc2ccccc2-c2nc3ccccc3s2)c1,x,x,x,x,8%,8%,1%
CC(=O)Nc1cccc(C(=O)NCCn2ccn3nc(-c4ccc(C)cc4C)cc3c2=O)c1,40µM*,5µM*,u,-19%,31%,u,9.9µM*
CN(C1CCOCC1)C1CCN(C(=O)NCCc2ccccc2)CC1,4%,i,-17%,-4%,x,x,x
Cn1ncc(N2CCOC(CCNC(=O)c3cccnn3)C2)cc1=O (stereo not drawn),-5%,i,2%,-2%,x,x,x
